# Assay outcomes: PubChem BioAssay, National Center for Advancing Translational Sciences (NCATS)
# The list is not random: actives were taken first. Their share in the collection is about 7.5%.
# Rab9 promoter act: qHTS Assay for Rab9 Promoter Activators | Huh7 Rab9 promoter-luciferase reporter, luminescence, 24 h | Potency, µM (series often up to 9.22 µM), for the others: at the highest dose activation, negative = inhibition, most hits filed as activators | 320,000 tested, 2.8% active | AID 485297, 2010; further: % of control where 0% means no effect; nearly all actives have a fitted effect of over 60% in size
#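 Promoter activation is measured as luciferase luminescence in Huh7 cells stably transfected with a Rab9 promoter–luciferase construct, following 24 h compound exposure at 37 °C and 10 min reagent incubation at ambient temperature.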
# FLuc modulator: qHTS profiling assay for firefly luciferase inhibitor/activator using purifed enzyme and Km concentrations of substrates (counterscreen for miR-21 project). Luciferin 4-monooxygenase (Photinus pyralis), P08659. purified FLuc, Km substrates, luminescence inhibition. Potency, µM (top dose mostly 57.5 µM), inactives show at the highest dose activity change, negative = inhibition, usual class: inhibitors. 360,000 tested, 6.9% active;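 further: plate controls were vehicle for no effect and reference inhibitor for full effect; nearly all actives have a fitted effect of over 55% in size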
# Target sequence (P08659 whole entry, looked up): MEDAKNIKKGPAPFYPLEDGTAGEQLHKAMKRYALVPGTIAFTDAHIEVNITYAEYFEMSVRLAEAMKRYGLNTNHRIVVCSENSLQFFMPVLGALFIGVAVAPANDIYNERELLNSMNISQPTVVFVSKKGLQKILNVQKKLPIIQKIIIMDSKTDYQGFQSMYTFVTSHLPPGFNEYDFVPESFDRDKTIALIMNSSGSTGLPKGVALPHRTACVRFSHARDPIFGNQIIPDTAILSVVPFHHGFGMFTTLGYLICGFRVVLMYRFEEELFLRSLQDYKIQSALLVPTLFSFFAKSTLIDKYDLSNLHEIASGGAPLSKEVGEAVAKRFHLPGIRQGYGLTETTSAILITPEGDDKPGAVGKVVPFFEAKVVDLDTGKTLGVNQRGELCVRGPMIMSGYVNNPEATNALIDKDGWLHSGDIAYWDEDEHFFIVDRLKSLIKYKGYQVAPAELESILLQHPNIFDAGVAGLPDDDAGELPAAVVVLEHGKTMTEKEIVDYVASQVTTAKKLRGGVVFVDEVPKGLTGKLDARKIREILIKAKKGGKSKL
#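 Purified P. pyralis luciferase, 10 nM final, with Km-level 10 uM D-luciferin and 10 uM ATP in 50 mM Tris acetate pH 7.5, 10 mM Mg acetate, 0.01% Tween-20, 0.05% BSA; 6-point qHTS titration about 60 µM downward; luminescence read.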
# NPC1 promoter act: qHTS Assay for NPC1 Promoter Activators; Huh7 NPC1 promoter luciferase reporter, 24 h; Potency, µM (highest dose often 9.22 µM), inactives show top-dose activation, usual class: activators; 320,000 tested, 2.4% active; AID 485313, 2010; further: % of control where 0% means no effect; nearly all actives have a fitted effect of over 60% in size
#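 NPC1 promoter–luciferase Huh7 cells; 24 h compound; luminescence.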
# ELG1 genotox: qHTS screen for small molecules that induce genotoxicity in human embryonic kidney (HEK293T) cells expressing luciferase-tagged ELG1; HEK293T ELG1-luciferase reporter, luminescence, 16 h; Potency, µM (series often up to 46 µM), without a hit: at the highest dose activity change, positive = activation, usual class: activators; 330,000 tested, 1.3% active; AID 504466, 2011; further: % of control where 0% means no effect; nearly all actives have a fitted effect of over 60% in size
#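 Step 1: seed 2,000 HEK293T ELG1-luciferase cells per well. Step 2: add compound or DMSO, incubate 16 hr at 37 °C. Step 3: ONE-Glo, 30 min at room temperature, read luminescence.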
# Luc counter: Counterscreen for Luciferase (Kinase-Glo TM) Inhibition; Luciferin 4-monooxygenase (Photuris pensylvanica), Q27757; Kinase-Glo luciferase, ATP luminescence, 8 min; Potency, µM (doses to about 38.3 µM), inactives show at the highest dose activity change, negative = inhibition, most hits filed as inhibitors; 200,000 tested, 0.28% active; AID 1379, 2008; further: on the % scale 0 is the no-effect control and ±100 the full control effect; nearly all actives have a fitted effect of over 60% in size
#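 Luminescence was the read-out, taken after 8-minute incubation at ambient temperature. Luciferase turned over luciferin with 10 uM ATP in imidazole pH 7.2 buffer containing KCl, MgCl2, Tween 20 and BSA.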
# SMN2 splice enh: qHTS Assay for Enhancers of SMN2 Splice Variant Expression; HEK293 SMN2-luciferase splicing reporter, luminescence, 30-36 h; Potency, µM (top dose mostly 46.1 µM), for inactives: at the highest dose activity change, positive = activation, hits mostly activators; 210,000 tested, 2.8% active; AID 1458, 2008; further: % of control where 0% means no effect; nearly all actives have a fitted effect of over 55% in size
#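 HEK293 cells carry an SMN2 […]–luciferase reporter in which exon 7 inclusion puts luciferase in frame. Cells were plated 10-12 h before compound addition, then incubated 30-36 h at 37C. ONE-Glo luminescence was read; sodium butyrate at 4.5 mM final served as control.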
# The depositor's hits bear a star; ? = inconclusive; · = not tested or not shown; [ ] = another dose, or the depositor's remark. The call rests on the fitted dose curve; in most records, active means well fitted curve in the direction sought with a large enough effect; inconclusive means small, poorly fitted or top-dose-only effect, or another doubt; inactive means no such curve, though single readings can be large; an effect the other way counts as inactive or inconclusive. Potency means the concentration at half of the fitted maximal effect.
SMILES,Rab9 promoter act,FLuc modulator,NPC1 promoter act,ELG1 genotox,Luc counter,SMN2 splice enh
Cc1ccc(/C=C/C(=O)Nc2nc3ccccc3[nH]2)cc1,1.78µM*,?,3.16µM*,10.3µM*,1.3%,10µM*
CCC(CC)c1nc(C(N)=O)c2[nH]c(=O)n(-c3ccc(OC)c(OC)c3)c2n1,0.3%,-0.5%,-0.9%,16.8%,·,·
Cc1cc(C(=O)COc2cccc([N+](=O)[O-])c2)c(C)n1C1CC1,3.16µM*,2.39µM*,2.24µM*,?,·,·
COc1ccc(NC(=S)Nc2ccc(OC)cc2OC)c(OC)c1,-4.1%,-0.2%,3.9%,-1.3%,-0.6%,-4.3%
COc1cccc(C(=O)NC(=O)Nc2cc(C)[nH]n2)c1,1.58µM*,9.53µM*,2µM*,?,·,·
O=C(CC1=NCCNC(c2ccccc2)C1)c1ccccc1O (stereo not given),?,0.1%,16.5%,9.4%,10.5%,11.2µM*
COc1ccc(S(=O)(=O)NCC2CC3C=CC2C3)cc1OC (stereo not given),5.8%,4.1%,-4.0%,3.0%,·,·
Fc1ccc(-n2ncc3c(N4CCCCCC4)ncnc32)cc1,·,0.953µM*,·,·,·,·
NC(=O)c1c(NC(=O)c2cc3ccccc3o2)sc2c1CCC2,0.224µM*,0.426µM*,0.316µM*,0.92µM*,-11.5%,2.24µM*
COc1ccc([C@]2(C(C)C)ON(c3ccccc3C(F)(F)F)C2=O)cc1,-0.3%,3.0%,-4.0%,-8.0%,·,·
CCC(NC(=O)c1cc(COc2cc(C)c(Cl)c(C)c2)on1)c1ccncc1 (stereo not given),-0.5%,2.5%,-5.6%,-6.4%,·,·
CC(=O)Nc1ccc2c(c1)OCCOCCOc1cc(NC(C)=O)ccc1OCCOCCOCCO2,1.3%,0.2%,7.4%,0.3%,-2.1%,4.3%
Cc1ccccc1-c1nnc(-c2ccccc2C)o1,?,6.75µM*,?,?,-5.0%,22.4µM*
COc1cccc(/C=C2\SC(=O)N(CC(=O)NC3C=CS(=O)(=O)C3)C2=O)c1 (stereo not given),6.1%,26.9µM*,-3.5%,-7.2%,·,·
CCC(=O)C1CCCN(C(=O)CCc2nnc(-c3ccc4c(c3)OCO4)o2)C1 (stereo not given),?,?,13.6%,?,·,·
O=C1C(C=NCCN2CCOCC2)=C(O)c2ccccc21,11.4%,6.01µM*,-5.2%,?,-7.3%,?
Cc1ccc2c(CN3CCN(C(=O)c4ccc(F)cc4)CC3)cc(=O)oc2c1,·,0.7%,·,·,·,-5.1%
CN(CC(=O)Nc1ccccc1Br)C(=O)CN1CCN(c2ccccc2Cl)CC1,-3.7%,-3.0%,-8.3%,-0.2%,·,·
O=C(NC1CCCC1)c1cc(-c2ccc(F)cc2)on1,1.78µM*,4.78µM*,1µM*,4.61µM*,·,·
Cc1cc(Br)ccc1NC(=O)C(Cc1ccccc1)NS(=O)(=O)c1ccc(Br)s1 (stereo not given),·,-9.1%,·,·,·,6.1%
O=C(CN1CCN(S(=O)(=O)c2cccc(F)c2)CC1)Nc1ccnn1C1CCCC1,-0.1%,·,-0.6%,-0.7%,·,·
CCOC(=O)CC(=O)CSc1ncnc2c1cnn2-c1ccccc1,?,23.9µM*,?,?,-2.2%,8.6%
O=C(Nc1cccc(-c2nn[nH]n2)c1)c1csc2c1CCCC2,6.7%,10.7µM*,12.0%,3.3%,·,·
CCOc1ccccc1N(C)C(=O)c1c2c(nc3ccccc13)C(=O)N(C1CCCCC1)C2,·,-8.1%,·,·,·,·
COc1ccc(-c2oc3ncn4nc(-c5cccc(C)c5)nc4c3c2-c2ccc(OC)cc2)cc1,·,-1.7%,·,·,·,-0.4%
SMILES,Rab9 promoter act,FLuc modulator,NPC1 promoter act,ELG1 genotox,Luc counter,SMN2 splice enh
O=S(=O)(Cc1noc(-c2ccccc2Cl)n1)c1ccccn1,1.41µM*,10.7µM*,1.58µM*,?,·,·
CC(=O)c1sc(Nc2nc3cc4c(cc3s2)OCO4)nc1C,2µM*,3.79µM*,3.55µM*,?,3.4%,11.2µM*
Cc1ccnc(NC(=O)C2COc3ccccc3O2)c1 (stereo not given),3.55µM*,9.53µM*,2.82µM*,?,-9.2%,?
O=c1oc2c(CN3CCN(CCO)CC3)c(O)ccc2cc1-c1ccccc1,·,-9.7%,·,·,·,·
COc1ccccc1OC(=O)CCN1c2ccccc2Sc2ccccc21,-8.1%,0.2%,-3.8%,2.0%,0.2%,0.6%
O=C(NC1CCC(O)CC1)c1ccc(-c2ccc(Cl)cc2)o1 (stereo not given),?,10.7µM*,?,13.6%,·,·
Cc1ccc(-c2nc(N/N=C/c3cccc([N+](=O)[O-])c3)c3ccccc3n2)cc1,-3.1%,0.536µM*,?,-0.2%,-4.7%,4.6%
Cc1cc(CNC(=O)c2cc(-c3ccccc3)nc3ccccc23)nn1C,-10.1%,?,-0.4%,-11.6%,-2.3%,6.2%
O=C(CCc1nnc(CCCCc2ccccc2)o1)NCCn1cccn1,1.4%,3.8%,-1.0%,0.2%,-0.1%,11.2%
CCC(=O)C1CCCN(C(=O)CCc2nnc(-c3ccc(C(C)=O)s3)o2)C1 (stereo not given),?,10.7µM*,?,?,·,·
O=C(/C=C/c1cccs1)Nc1ccc(S(=O)(=O)Nc2ncccn2)cc1,-5.9%,-12.8%,-8.8%,-0.5%,·,·
O=C(COc1ccccc1)NNC1=NS(=O)(=O)c2ccccc21,16.8%,23.9µM*,-1.6%,4.0%,4.8%,-4.5%
O=S(=O)(Nc1cccc(-c2ccc(N3CCCC3)nn2)c1)c1ccc(F)cc1F,·,15.1µM*,·,·,·,·
CC(=O)n1cc(/C=N/NC(=O)c2cccc(O)c2)c2ccccc21,3.4%,9.53µM*,-2.5%,13.4%,·,·
CCOc1ccccc1-n1c(SCC(=O)Nc2ccccc2C(=O)O)nc2ccccc2c1=O,?,12µM*,?,-11.4%,·,·
Cc1ccc(C(=O)Nc2ccc(CN3CCS(=O)(=O)CC3)cc2)cc1C,?,19µM*,?,14.2%,·,·
CC(=O)Nc1ccc(S(=O)(=O)Nc2ccc(-n3cnnn3)cc2)cc1,-4.6%,-1.8%,-0.5%,-0.5%,·,·
O=C(/C=C/c1cccc(F)c1)Nc1nccs1,1.78µM*,9.53µM*,2µM*,?,-2.2%,11.2µM*
COc1ccccc1C(=O)Nc1ccc(-c2nnn(CC(=O)N3CCN(C(=O)c4ccco4)CC3)n2)cc1,11.4%,16.9µM*,-2.3%,-10.9%,2.1%,-36.2%
COCCn1c(C)cc(C(=O)CSc2nc(C)c(C)c(C)n2)c1C,0.1%,-18.6%,-5.9%,0.2%,0.1%,-24.3%
Cc1cc(C)nc(NC(=O)/C=C/c2ccccc2Cl)n1,?,?,27.6%,11.2%,-16.4%,?
c1ccc(-c2cc3n(c2)CCc2ccccc2-3)cc1,3.16µM*,4.78µM*,3.55µM*,-5.8%,-0.8%,11.2µM*
